biological target: T1, VCPIP1 (UniProt Q96JH7); test: log2 ratio of Biotin-Ahx-Ub-VS probe labelling (fragment/DMSO); higher = less target engagement (more negative = stronger competition), active = hit call of the paper (q ≤ 0.05, log2 ratio ≤ -1); details: compound concentration: 200 uM; treatment time: 3 h
T1 sequence (whole entry): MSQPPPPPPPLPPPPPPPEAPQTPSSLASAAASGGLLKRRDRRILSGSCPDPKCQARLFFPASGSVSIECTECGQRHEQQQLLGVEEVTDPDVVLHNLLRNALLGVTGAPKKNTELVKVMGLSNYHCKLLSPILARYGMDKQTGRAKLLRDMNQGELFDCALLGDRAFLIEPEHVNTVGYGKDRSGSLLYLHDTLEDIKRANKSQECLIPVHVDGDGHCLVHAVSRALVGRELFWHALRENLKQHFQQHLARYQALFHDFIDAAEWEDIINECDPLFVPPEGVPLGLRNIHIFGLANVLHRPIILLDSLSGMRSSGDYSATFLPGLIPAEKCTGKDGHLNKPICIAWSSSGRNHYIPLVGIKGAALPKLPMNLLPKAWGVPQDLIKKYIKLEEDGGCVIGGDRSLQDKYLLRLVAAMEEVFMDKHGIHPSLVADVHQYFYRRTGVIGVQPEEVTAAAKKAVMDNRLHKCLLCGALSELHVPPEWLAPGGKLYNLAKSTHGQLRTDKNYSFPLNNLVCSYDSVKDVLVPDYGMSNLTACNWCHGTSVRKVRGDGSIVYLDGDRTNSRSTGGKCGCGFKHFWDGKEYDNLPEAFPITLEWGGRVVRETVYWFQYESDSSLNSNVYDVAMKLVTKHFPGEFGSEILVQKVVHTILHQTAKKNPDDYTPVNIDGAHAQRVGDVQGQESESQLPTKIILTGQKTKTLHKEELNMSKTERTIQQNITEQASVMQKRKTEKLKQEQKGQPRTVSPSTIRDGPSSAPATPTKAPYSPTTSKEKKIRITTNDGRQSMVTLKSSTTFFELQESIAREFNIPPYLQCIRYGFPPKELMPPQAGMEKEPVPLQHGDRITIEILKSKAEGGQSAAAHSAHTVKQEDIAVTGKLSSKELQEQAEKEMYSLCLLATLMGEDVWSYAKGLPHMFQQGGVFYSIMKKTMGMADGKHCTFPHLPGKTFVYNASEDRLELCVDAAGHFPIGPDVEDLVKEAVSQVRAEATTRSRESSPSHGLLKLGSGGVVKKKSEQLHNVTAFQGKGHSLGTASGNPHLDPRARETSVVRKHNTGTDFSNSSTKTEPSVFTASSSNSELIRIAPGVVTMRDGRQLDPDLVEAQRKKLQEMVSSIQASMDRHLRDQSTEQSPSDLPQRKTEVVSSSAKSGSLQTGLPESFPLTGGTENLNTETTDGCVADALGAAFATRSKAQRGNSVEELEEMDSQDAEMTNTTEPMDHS
Method: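 Competitive ABPP in HEK293T cell lysate. Lysates were treated with each chloroacetamide fragment at 200 µM for 3 h, then with Biotin-Ahx-Ub-VS (0.5 µM, 1 h), NeutrAvidin-enriched and analysed by diaPASEF LC-MS/MS. Protein LFQ was median-normalised; average log2 ratio is fragment/DMSO from an unpaired t-test (n=3 treated, n=44 DMSO). Hits: q ≤ 0.05, log2 ratio ≤ -1, unique peptides ≥ 2.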

SMILES | log2 ratio of Biotin-Ahx-Ub-VS probe labelling
CN(C)C(=O)c1ccc(NC(=O)CCl)cc1 | -0.601 (inactive)
O=C(CCl)NCCC1=CCCCC1 | -0.647 (inactive)
O=C(CCl)N1CCC(c2noc3cc(F)ccc23)CC1 | -2.98 (active)
CCN(Cc1ccc(C#N)cc1F)C(=O)CCl | -0.594 (inactive)
Cc1cccc(C)c1NC(=O)CCl | -0.74 (inactive)
N#Cc1ccc(CNC(=O)CCl)cc1 | -1.31 (active)
O=C(CCl)N1CCc2nc[nH]c2C1c1ccc(Cl)cc1 (stereo not given) | -1.07 (active)
Cl.O=C(CCl)N1CC(c2ccc(Br)cn2)C1 | -1.3 (active)
O=C(CCl)N1CCC(C(=O)N2CCCCCC2)CC1 | -0.246 (inactive)
Cc1ccccc1C1(CNC(=O)CCl)CCOCC1 | -0.843 (inactive)
Cl.O=C(CCl)N1CCCC(c2ncc[nH]2)C1 (stereo not given) | -0.387 (inactive)
Cn1cc(CN(Cc2ccc(Cl)cc2)C(=O)CCl)cn1 | -0.623 (inactive)
CNC(=O)C1(NC(=O)CCl)CCCCC1 | -0.262 (inactive)
O=C(CCl)Nc1cc2c(cc1Cl)OCCCO2 | -2.71 (active)
CC(O)CC1CCN(C(=O)CCl)CC1 (stereo not given) | -0.106 (inactive)
O=C(CCl)N1CCCCC12CCOCC2 | -0.562 (inactive)
Cc1cccc(NC(=O)[C@@H]2CCCN2C(=O)CCl)n1 | -0.551 (inactive)
Cc1ccc(CN(CCO)C(=O)CCl)cc1 | -0.862 (inactive)
O=C(CCl)N1CCN2C(=O)CCC2C1 (stereo not given) | -0.0347 (inactive)
O=C(CCl)NCCc1cccc2ccccc12 | -1.04 (active)

SMILES | log2 ratio of Biotin-Ahx-Ub-VS probe labelling
Cl.O=C(CCl)N1CCC(Cc2nccs2)C1 (stereo not given) | -2.29 (active)
O=C(CCl)Nc1ccc2c(c1)OC(F)(F)O2 | -1.43 (active)
CC(NC(=O)CCl)c1cccc(Cl)c1 (stereo not given) | -1.59 (active)
Cc1ccc2nnc(CNC(=O)CCl)n2c1 | -1.34 (active)
O=C(CCl)N1CCC(=C(F)CO)C1 | -0.129 (inactive)
Cc1cccc(N2CCC(NC(=O)CCl)C2=O)c1 (stereo not given) | -1.91 (active)
CC(NC(=O)CCl)c1ccc2[nH]ncc2c1 (stereo not given) | -2.26 (active)
Cl.Cn1nc2c(c1CNC(=O)CCl)CCCC2 | -1.63 (active)
O=C(CCl)N1CCC2(CCC(O)CC2)CC1 | -0.183 (inactive)
Cc1n[nH]c(=O)c2c(NC(=O)CCl)oc(C)c12 | -0.15 (inactive)
Cc1cccc(C(CNC(=O)CCl)N2CCOCC2)c1.Cl (stereo not given) | -0.833 (inactive)
Cl.O=C(CCl)N1CCN(Cc2ccccc2)CC1 | -0.476 (inactive)
O=C(CCl)NCCC1COCCO1 (stereo not given) | -0.791 (inactive)
O=C(CCl)N1CCC(c2ccn[nH]2)C1 (stereo not given) | -0.333 (inactive)
CC(NC(=O)CCl)c1cc2n(n1)CCCC2.Cl (stereo not given) | -0.662 (inactive)
O=C(CCl)N1CCCCCC1c1ncon1 (stereo not given) | -0.233 (inactive)
Cc1ccc(CC(CO)CNC(=O)CCl)cc1 (stereo not given) | -2.23 (active)
CC(NC(=O)CCl)c1csc(-c2ccccc2)n1.Cl (stereo not given) | -2.16 (active)
COCC[C@@H](NC(=O)CCl)c1ccccc1 | -0.654 (inactive)
Cl.Cn1c(CNC(=O)CCl)nc2cccnc21 | -0.977 (inactive)

Reference: the supplement of paper PMC11732987, “Enantioselective OTUD7B fragment discovery through chemoproteomics screening and high-throughput optimisation” (Communications Chemistry, 2025)
